Screening data: PubChem, The Scripps Research Institute Molecular Screening Center
Rows were chosen to be rich in hits. Some 3.5% of all compounds tested hit in one or more screens of this group.
FBW7 activator – activators of human E3 ligase FBW7; Q969H0; AlphaScreen FBW7–phospho-cyclin E peptide binding, activator screen; normalized activity (activation), % at 26.1 µM; actives 0.13% (n = 650,000); AID 1259310; in the data active = normalized activity above about 1.9%;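 note: purified mutant Fbw7 with reduced substrate affinity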
Target sequence (Q969H0 whole entry, looked up): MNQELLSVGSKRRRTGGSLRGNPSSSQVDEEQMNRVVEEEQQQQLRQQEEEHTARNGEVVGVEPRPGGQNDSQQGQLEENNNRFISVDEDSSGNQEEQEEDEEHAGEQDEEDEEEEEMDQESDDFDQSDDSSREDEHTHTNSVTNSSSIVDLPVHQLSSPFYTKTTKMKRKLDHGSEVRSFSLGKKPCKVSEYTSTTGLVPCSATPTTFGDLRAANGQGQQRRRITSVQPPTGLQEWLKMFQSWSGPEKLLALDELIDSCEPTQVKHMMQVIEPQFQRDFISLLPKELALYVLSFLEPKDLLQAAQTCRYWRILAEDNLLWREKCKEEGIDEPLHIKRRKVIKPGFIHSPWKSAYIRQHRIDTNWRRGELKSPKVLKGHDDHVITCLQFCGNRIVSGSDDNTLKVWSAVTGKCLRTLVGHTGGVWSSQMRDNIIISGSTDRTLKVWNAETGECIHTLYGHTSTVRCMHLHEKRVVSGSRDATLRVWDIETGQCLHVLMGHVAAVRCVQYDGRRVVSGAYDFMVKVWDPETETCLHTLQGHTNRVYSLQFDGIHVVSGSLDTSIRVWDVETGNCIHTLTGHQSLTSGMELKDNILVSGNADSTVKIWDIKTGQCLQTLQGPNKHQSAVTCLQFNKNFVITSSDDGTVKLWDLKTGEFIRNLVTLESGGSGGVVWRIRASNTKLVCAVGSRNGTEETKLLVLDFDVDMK
GPR151 ag – activates the human receptor GPR151. Q8TDV0. PathHunter beta-arrestin GPR151 cells, luminescence. activation, % at 11.2 µM. actives 1% (n = 650,000); in the data active = activation above about 4.9%;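 note: 0% = median of compound wells and 100% = cells with positive control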
TEAD-YAP block – TEAD-YAP interaction inhibition | actives 1.4% (n = 640,000) | inhibition, % at 9.12 µM | AID 1259422 | HEK-TIYL cells, TEAD-Gal4/YAP UAS-luciferase luminescence; in the data active = inhibition above about 32%;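 note: 0% = median of test compound wells and 100% = reference inhibitor wells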
MITF inh – human MITF inhibition, primary screen; actives 0.91% (n = 650,000); AlphaScreen MITF homodimerization, bead proximity signal; inhibition, % at 2.6 µM; AID 1259374; O75030; in the data active = inhibition above about 50%;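 note: 0% = vehicle wells with protein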
MITF inh conf – confirmation of human MITF inhibitors; AlphaScreen MITF homodimerization, biotin/His-MITF beads; actives 16% (n = 4,700); shares compounds with MITF inh; AID 1259372; inhibition, % at 2.6 µM;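 active = inhibition above a cutoff derived from the DMSO control wells, cut at about 28% in these data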;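 note: 0% = MITF dimer wells with DMSO only; inhibitors lower the bead chemiluminescence by keeping MITF from dimerizing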
AS interf ctr – counter-screen: compounds optically interfering with AlphaScreen. LysRS AlphaScreen counterscreen, signal interference, triplicate. AID 1259376. actives 7.6% (n = 4,700). inhibition, % at 2.6 µM. shares compounds with MITF inh;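 active = inhibition above a cutoff derived from the DMSO control wells, cut at about 30% in these data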
Numbers without * were called inactive.

What do the screens show for `C=CCc1cc(C)ccc1OCCOCCn1ccnc1`?
FBW7 activator: 0; GPR151 ag: 1; TEAD-YAP block: -3; MITF inh: 66*; MITF inh conf: -2; AS interf ctr: 3

Results for COc1ccccc1CNc1ncnc2sc(C)cc12 ?
FBW7 activator: 0; GPR151 ag: -1; TEAD-YAP block: 32*; MITF inh: 0

Results for OCCNCCOc1cccc2ccccc12 ?
FBW7 activator: 0; GPR151 ag: -2; TEAD-YAP block: -2; MITF inh: 51*; MITF inh conf: 0; AS interf ctr: 21

Results for c1ccc(CN2CCC(NCc3ccccn3)CC2)cc1 ?
FBW7 activator: 0; GPR151 ag: 0; TEAD-YAP block: 4; MITF inh: 62*; MITF inh conf: 9; AS interf ctr: 16

What do the screens show for `CN(C)CCCN=Cc1c(O)[nH]c2ccccc12`?
FBW7 activator: 0; GPR151 ag: 2; TEAD-YAP block: 12; MITF inh: 8

How did O=[N+]([O-])c1ccc(N2CCCCC2)cc1N1CCc2ccccc2C1 do in these assays?
FBW7 activator: 0; GPR151 ag: 1; TEAD-YAP block: 9; MITF inh: 10

How did CC(C)CNc1ncnc2ccccc12 do in these assays?
FBW7 activator: 0; GPR151 ag: 2; TEAD-YAP block: 12; MITF inh: -11

Results for CC1=C(C(=O)Nc2cccc(Cl)c2)C(c2ccccc2F)NC(=S)N1 (configuration not stated) ?
FBW7 activator: 0; GPR151 ag: 0; TEAD-YAP block: 0; MITF inh: 1

What do the screens show for `Fc1cccc(-c2cnc3c(NCc4ccc5c(c4)OCO5)nccn23)c1`?
FBW7 activator: 0; GPR151 ag: -1; TEAD-YAP block: -5; MITF inh: -1

What do the screens show for `Cc1ccccc1-c1nsc(SCC(=O)N2CCCCC2)n1`?
FBW7 activator: 0; GPR151 ag: -1; TEAD-YAP block: -33; MITF inh: 30

How did Fc1ccc2c(c1)nc(N1CCCCC1)c1nccn12 do in these assays?
FBW7 activator: 0; GPR151 ag: -1; TEAD-YAP block: -10; MITF inh: -5

How did COc1ccc(C(=O)OCC(=O)NC(=O)NC2CCCC2)c(O)c1 do in these assays?
FBW7 activator: 0; GPR151 ag: 1; TEAD-YAP block: 8; MITF inh: -6

How did O=[N+]([O-])c1ccccc1OCCNC1CCCC1 do in these assays?
FBW7 activator: 0; GPR151 ag: -1; TEAD-YAP block: 2; MITF inh: 52*; MITF inh conf: -4; AS interf ctr: 3

Results for COc1ccccc1CNC(=O)COc1ccccc1 ?
FBW7 activator: 0; GPR151 ag: 4; TEAD-YAP block: -24; MITF inh: 0

What do the screens show for `C[C@@H](OCc1ccccc1)[C@@H]1NC(=O)[C@H]2CN(C(=O)c3cc(F)c(F)cc3F)CCN2C1=O`?
FBW7 activator: 1; GPR151 ag: 0; TEAD-YAP block: 11; MITF inh: 18

What do the screens show for `Cc1sc2ncnc(NC(Cc3ccccc3)C(=O)O)c2c1C` (configuration not stated)?
FBW7 activator: 0; GPR151 ag: 0; TEAD-YAP block: 9; MITF inh: 6

What do the screens show for `COc1ccccc1CN1CCN(Cc2cccc3ccccc23)CC1`?
FBW7 activator: 0; GPR151 ag: -2; TEAD-YAP block: 7; MITF inh: 85*; MITF inh conf: 4; AS interf ctr: 12

Results for COc1ccccc1-c1c(C)nn2c(NCc3cccs3)cc(C)nc12 ?
FBW7 activator: 0; GPR151 ag: 1; TEAD-YAP block: -5; MITF inh: 54*; MITF inh conf: 1; AS interf ctr: 14

Results for CN(C)CCNCCCOc1ccccc1-c1ccccc1 ?
FBW7 activator: 0; GPR151 ag: 1; TEAD-YAP block: -1; MITF inh: 74*; MITF inh conf: 2; AS interf ctr: 22

How did CSc1ncccc1C(=O)OCC(=O)Nc1ccc(C(N)=O)cc1 do in these assays?
FBW7 activator: 0; GPR151 ag: 0; TEAD-YAP block: -7; MITF inh: 1
